High-throughput results deposited in PubChem BioAssay by National Center for Advancing Translational Sciences (NCATS).
Rows were chosen to be rich in hits. Some 4.6% of all compounds tested hit in one or more screens of this group.
Tau fluor cs = counter-screen for tau fibril formation inhibitors; tau K18 P301L Alexa594 fluorescence, heparin fibrillization; Potency, µM (highest dose often 57.7 µM); hit rate 0.93% among 280,000; AID 1463; further: nearly all actives have a fitted effect of over 55% in size
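Human tau K18 P301L (15 uM unlabeled, 0.24 uM Alexa 594-labeled) in 100 mM sodium acetate pH 7 with 20 uM heparin, 6 hr at 37 C. ThT 30 uM added, 1 hr ambient; Alexa 594 FP and total fluorescence read at 555/632 nm.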
Tau FP inhib = blocks human tau fibril formation measured by polarization; P10636; K18 P301L tau heparin fibrillization, Alexa594 FP, 6 h; Potency, µM (doses to about 57.7 µM), hits mostly inhibitors; hit rate 0.39% among 280,000; AID 1468; further: nearly all actives have a fitted effect of over 55% in size
Target sequence (P10636 561-689 P618L limits assumed): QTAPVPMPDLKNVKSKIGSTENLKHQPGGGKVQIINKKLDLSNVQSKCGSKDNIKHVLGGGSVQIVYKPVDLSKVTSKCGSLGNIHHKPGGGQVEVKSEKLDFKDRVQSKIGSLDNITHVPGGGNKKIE
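Human tau K18 […] P301L fragment, 15 uM unlabeled plus 0.24 uM Alexa 594-labeled tau (final), with compound and 20 uM heparin in 100 mM sodium acetate pH 7; 6 hr at 37 C, then Alexa 594 FP read.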
TR SRC2 fluor cs = alters Texas Red total fluorescence, flagging assay interference; Potency, µM (titrated, usually from 106 µM); TRb/SRC2 Texas Red total fluorescence interference; hit rate 0.29% among 280,000; active means well fitted curve in either direction with a large enough effect; inconclusive means small, poorly fitted or top-dose-only effect
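Human TRb ligand-binding domain at 0.6 uM with 20 nM Texas Red SRC2 peptide in Tris buffer containing 1 uM T3 and 5% DMSO, incubated with compound 5 h at ambient temperature. Total fluorescence (555/632 nm) calculated as parallel + 2 × perpendicular.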
Tau fibril ThT = blocks human tau fibril formation measured by thioflavin T; P10636; recombinant tau K18 P301L (four-repeat tau fragment), heparin-induced fibrillization, ThT fluorescence; Potency, µM (doses to about 57.4 µM), hits mostly inhibitors; hit rate 2.1% among 270,000; further: nearly all actives have a fitted effect of over 55% in size
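Heparin-induced fibrillization of the P301L-mutant K18 repeat-domain fragment of human tau was followed by ThT binding in quantitative high-throughput format.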
TRb-SRC2 inh = disrupts binding of human TR beta to SRC2. P10828. TRbeta-SRC2 peptide binding, fluorescence polarization; receptor liganded with 1 µM T3. Potency, µM (doses to about 106 µM), most hits filed as inhibitors. hit rate 0.065% among 280,000. AID 1469; further: nearly all actives have a fitted effect of over 50% in size
Target sequence (P10828 whole entry, looked up): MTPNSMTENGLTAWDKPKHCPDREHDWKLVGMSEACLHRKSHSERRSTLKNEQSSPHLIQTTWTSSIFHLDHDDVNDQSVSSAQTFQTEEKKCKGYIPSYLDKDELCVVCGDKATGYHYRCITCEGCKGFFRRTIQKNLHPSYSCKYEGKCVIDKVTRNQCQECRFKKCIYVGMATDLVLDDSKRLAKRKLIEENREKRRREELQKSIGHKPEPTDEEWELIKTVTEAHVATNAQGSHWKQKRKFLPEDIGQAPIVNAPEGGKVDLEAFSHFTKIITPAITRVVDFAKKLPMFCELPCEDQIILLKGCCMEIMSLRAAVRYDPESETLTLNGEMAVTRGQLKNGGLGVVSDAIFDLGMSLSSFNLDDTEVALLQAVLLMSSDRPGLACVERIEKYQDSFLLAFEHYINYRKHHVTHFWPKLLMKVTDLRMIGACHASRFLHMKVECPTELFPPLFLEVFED
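Assay buffer: 20 mM Tris-HCl, 100 mM NaCl, 10% glycerol, 1 mM EDTA, 0.01% NP-40, 1 mM DTT, 1 uM T3, 5% DMSO; TRb LBD 0.6 uM, Texas Red SRC2 20 nM; FP after 5 hr.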
PNC assembly inh = inhibitors of perinucleolar compartment assembly | PC3M PTB-GFP, PNC prevalence imaging, 16 h; stronger effect = lower value | activity change (PNC), negative = inhibition, % at 10 µM | hit rate 3.1% among 140,000 | AID 2417;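 active means readout at or below -70, meaning at least 70% loss of cells showing the perinucleolar compartment, a nuclear body marking cancer cells; inconclusive means readout between -30 and a set limit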
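Compounds are pinned in duplicate onto adhered PC3M cells stably expressing GFP-tagged PTB and incubated 16 h at 37 C. Cells are then fixed, nuclei stained with Hoechst, and PNC-positive cells counted.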
Of the large screens only hits and unclear results are named; the others gave an inactive call; [ ] = another dose, or the depositor's remark. Unless noted, the call rests on the fitted dose curve; in most records, active means well fitted curve in the direction sought with a large enough effect; inconclusive means small, poorly fitted or top-dose-only effect, or another doubt; inactive means no such curve, though single readings can be large; an effect the other way counts as inactive or inconclusive.

CCOC(=O)C1CCN(c2c(NCc3ccc(C(=O)NCCC(C)C)cc3)c(=O)c2=O)CC1	none
O=C(Nc1ccc2cn[nH]c2c1)c1c(Cl)cccc1Cl	none
COc1cccc(N=CC2=C(O)CCCC2=O)c1	none (no result: PNC assembly inh)
Fc1ccccc1/C=C1\CCCC2=C1NC(=S)NC2c1ccccc1F (stereo not drawn)	none (no result: PNC assembly inh)
N#C/C(=C\c1ccc(-c2cccc([N+](=O)[O-])c2)o1)C(=O)Nc1nc(-c2cccs2)cs1	Tau fluor cs inconclusive, Tau fibril ThT 2µM (no result: PNC assembly inh)
COc1ccc(CSCCN)cc1Cl	PNC assembly inh -96
C/C(=N\NC(=O)c1ccc([N+](=O)[O-])cc1)c1c(O)cc(C)oc1=O	Tau fibril ThT 4.5µM (no result: PNC assembly inh)
COC(=O)C1=C(C)NC(C)=C(C(=O)OCCSc2ccccc2)[C@@H]1C	Tau fluor cs 16µM[quencher] (no result: PNC assembly inh)
COc1cc(-c2noc(CCCC(=O)NCc3ccco3)n2)cc(OC)c1OC	PNC assembly inh -100
CCCCOc1ccc(Cl)cc1CSc1n[nH]c(C)n1	none
CCOC(=O)c1c(NC(=O)c2ccccc2Cl)sc2c1CCCC2	none (no result: PNC assembly inh)
CCCN1C(=O)C2(c3ccccc31)c1c(oc3ccc(F)cc3c1=O)C(=O)N2CCCOC(C)C (stereo not drawn)	TR SRC2 fluor cs 3.5µM[quencher], TRb-SRC2 inh inconclusive (no result: PNC assembly inh)
CC(=O)c1cccc(NC(=O)CCS(=O)(=O)c2ccc(Br)s2)c1	none (no result: PNC assembly inh)
CC1=C/C(=C/N(C)c2ccccc2)C(=O)S1	Tau FP inhib inconclusive, Tau fibril ThT 20µM
Cc1[nH]c2ccccc2c1/C=N/NC(=O)c1cccc(S(=O)(=O)Nc2ccccc2Cl)c1	Tau fluor cs 11µM[quencher], Tau FP inhib inconclusive, Tau fibril ThT inconclusive
CCSc1nnc(NC(=O)c2cccc(OCc3c(C)noc3C)c2)s1	PNC assembly inh -111
Cc1ccc(SCc2ccc(C(=O)Nc3ccccc3C(=O)NC(C)C)cc2)cc1	PNC assembly inh -87
COCCOC(=O)c1c(C)oc2ccc(OC(=O)c3cccs3)cc12	PNC assembly inh -139
COc1cc(/C=N/NC(=O)c2cc(-c3ccccc3)sc2N)cc(OC)c1OC	Tau fluor cs 12.6µM[quencher], Tau FP inhib inconclusive (no result: Tau fibril ThT, PNC assembly inh)
Cc1cc(-c2ccccc2)nc(-c2ccccc2)c1C	Tau fibril ThT 3.16µM (no result: PNC assembly inh)
CC(C)CNC(=O)COc1ncnc2sccc12	none (no result: PNC assembly inh)
CCOc1ccc(-c2noc(CCCC(N)=O)n2)cc1OC	none
CCCCN1CCc2c([nH]c3c(C)cccc23)C1=O	PNC assembly inh -87
CC(C(=O)O)N1C(=O)/C(=C/C=C/c2ccco2)SC1=S (stereo not drawn)	Tau fluor cs inconclusive, Tau FP inhib inconclusive, TR SRC2 fluor cs inconclusive, Tau fibril ThT 8.9µM
O=C(Nc1ccc(Cl)cc1C(F)(F)F)c1cc(S(=O)(=O)NCc2ccccc2)ccc1F	Tau FP inhib inconclusive (no result: PNC assembly inh)
CCc1ccc(C(=O)Nc2ccc(S(=O)(=O)Nc3nc(C)cc(C)n3)cc2)o1	PNC assembly inh -107
COCCNC(=O)c1ccc2nc(Cc3ccccc3)oc2c1	none (no result: PNC assembly inh)
COc1ccccc1OCCCCN1CCN(c2ccccc2OC)CC1	none
COC(=O)[C@@H]1C[C@@]2(O)[C@@H](O)[C@@H](O)[C@@H](O)C[C@H]2N1Cc1ccc(-c2ccccc2)cc1	Tau FP inhib inconclusive (no result: PNC assembly inh)
CCOc1ccccc1C(=O)NN1C(=O)CCC1=O	PNC assembly inh -114
O=C1/C(=C/c2cccs2)SC(=S)N1NS(=O)(=O)c1ccccc1	Tau fibril ThT 18µM (no result: PNC assembly inh)
CCn1c2ccccc2c2cc(NC(=O)c3ccc(Br)o3)ccc21	Tau fluor cs inconclusive, Tau FP inhib inconclusive, Tau fibril ThT 13µM, PNC assembly inh inconclusive
CCN1C(=O)/C(=C\C=C2/C=CC=CN2CC)SC1=S	Tau FP inhib inconclusive, Tau fibril ThT 14.1µM, PNC assembly inh inconclusive
CN(C)C(=O)c1ccc2c(c1[N+](=O)[O-])C(=O)c1ccccc1C2=O	none
CCc1cccc(N2C(=O)CSC23C(=O)Nc2ccccc23)c1 (stereo not drawn)	none (no result: PNC assembly inh)
O=C(Nc1ccc(S(=O)(=O)N2CCOCC2)cc1)c1cc(-c2ccccc2O)n[nH]1	Tau fibril ThT inconclusive (no result: PNC assembly inh)
CC1CCCCN1C(=O)Cn1cc(C=O)c2ccccc21 (stereo not drawn)	none
O=C(NC(=S)Nc1ccccc1)c1csnn1	Tau FP inhib inconclusive, Tau fibril ThT 10µM, PNC assembly inh inconclusive
Oc1c(Br)cc(Cl)cc1C=Nc1ccc(N2CCOCC2)cc1	Tau fibril ThT 16µM (no result: PNC assembly inh)
COc1ccc(/C=N/Nc2nc3ccccc3[nH]2)c(OC)c1OC	Tau fluor cs inconclusive, Tau fibril ThT inconclusive (no result: PNC assembly inh)
CCOC(=O)C1CCCN(Cc2c(Cl)cccc2Cl)C1 (stereo not drawn)	PNC assembly inh inconclusive
CCSc1nn(CC(=O)Nc2ccc(C(=O)OC)cc2)c(N)c1S(=O)(=O)c1ccc(C)cc1	Tau fluor cs inconclusive, Tau FP inhib 25µM (no result: PNC assembly inh)
O=C(O)c1cc(Cl)c2c(c1)OCO2	none (no result: PNC assembly inh)
CC(=O)c1ccc(NC(=S)NC(C)c2ccc(Cl)cc2Cl)cc1 (stereo not drawn)	Tau fluor cs 14.1µM[quencher], Tau FP inhib 31.6µM (no result: PNC assembly inh)
Clc1cccc(-c2ccc(/C=N/n3cnnc3)o2)c1Cl	PNC assembly inh -100
COc1ccc(-c2nc(N)n(C(C)=O)n2)cc1	none
C/C(=N\Nc1nc(-c2ccc(C)cc2)nc2ccccc12)c1ccc([N+](=O)[O-])cc1	PNC assembly inh inconclusive
CNCC[C@@H](Oc1ccccc1C)c1ccccc1	none (no result: PNC assembly inh)
CCn1c2ccccc2c2cc(/C=N/NC(=O)c3ccc(O)cc3)ccc21	Tau fluor cs 10µM[quencher], Tau FP inhib inconclusive, Tau fibril ThT inconclusive
CC(C)(C)C(=O)C(Cl)C(=O)Nc1ccccc1 (stereo not drawn)	Tau FP inhib inconclusive, Tau fibril ThT 7.1µM (no result: PNC assembly inh)
COc1cccc(C(=O)Nc2ccc(NC(=O)C(C)(C)C)cn2)c1	PNC assembly inh -84
CC(C)OP(=O)(OC(C)C)/C(C=O)=N\Nc1ccc([N+](=O)[O-])cc1	Tau fibril ThT 16µM (no result: PNC assembly inh)
O=C(NCc1ccccn1)/C(=N/O)c1ccccc1	PNC assembly inh inconclusive
